These results are taken from PubChem BioAssay (NCATS).

A short description of test [1]: Drug repurposing screens with cells derived from glioblastoma tumor samples (AID 1345199). Further: nearly all actives have a fitted effect of over 40% in size. To be noted: GBM patient neurospheres viability, ATP luminescence, 48 h. The procedure, abridged: (§1)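 Primary testing used CD133+ neurospheres from four GBM patients, seven concentrations, 48 h exposure and ATP-based viability; confirmation added three slower-growing patient lines.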

The next test deals with astro (control astrocytes). Described as above. The note with it: viability, ATP luminescence, 48 h; series mostly up to 45.9 µM. The method, boiled down:
as §1

The mark [2] stands for this setting: at 45.9 µM (top of the series), tumour line B.
Setting [3] is: at 45.9 µM (top of the series), tumour line D.
Where [4] appears, read: at 46 µM (top of the series), tumour line A.
Where [5] appears, read: at 46.1 µM (top of the series), tumour line C.

Inconclusive results are not listed. Values without a mark were called inactive. Activity calls are given as the source filed them. The call rests on the fitted dose curve; in most records, active means well fitted inhibition curve with a large enough effect; inconclusive means small, poorly fitted or top-dose-only effect; inactive means flat fitted curve, though single readings scatter.
On the % scale 0 is the no-effect control and ±100 the full control effect; potency means the concentration at half of the fitted maximal effect.

As to `Nc1ccncc1N`, the activity, negative = cell killing in test [1] (setting [2]) is -7.35%; in test [1] (setting [3]), -6.96%; in test [1] (setting [4]), -18.3%; in test [1] (setting [5]), -14.3%. Moreover, the outcome with astro was inactive.

Regarding `CC[C@]12CCCN3CCc4c(n(c5ccccc45)[C@@](O)(C(=O)OC)C1)[C@@H]32`, the results for the activity, negative = cell killing in test [1] (setting [2]), in test [1] (setting [3]) and in test [1] (setting [5]) were -12.1%, 5.83% and -21.5%, respectively. For the same compound, the Potency in test [1] (tumour line A) is 17.8 µM (active). In addition, the result in the test with astro was inactive.

Regarding `COc1ccc(NS(=O)(=O)c2ccc(N)cc2)nn1`, the activity, negative = cell killing in test [1] (at 20 µM (top of the series), tumour line C) was -22.2%; in test [1] (at 21.2 µM (top of the series), tumour line B), -14.9%; in test [1] (at 21.2 µM (top of the series), tumour line D), -7.76%; in test [1] (at 21.3 µM (top of the series), tumour line A), -20.5%. For the same compound, the compound was classed as inactive with astro.

Regarding `O=C(O)CNC(=O)c1ccccc1I`, the activity, negative = cell killing was -1.24% in test [1] (setting [2]), 4.71% in test [1] (setting [3]), -24.5% in test [1] (setting [4]) and -16.1% in test [1] (setting [5]). Besides, the compound was classed as inactive in the test with astro.

As to `CCOC(=O)[C@H](CCc1ccccc1)N[C@@H](C)C(=O)N1CCC[C@H]1C(=O)O`, the activity, negative = cell killing in test [1] (setting [2]) was -10.1%; in test [1] (setting [3]), -16.5%; in test [1] (setting [4]), -13.8%; in test [1] (setting [5]) it was -21.6%. Also, the compound was called inactive with astro.

Consider `CC(N)CCCC(C)(C)O` (stereo not given), for which the activity, negative = cell killing in test [1] (setting [2]) is -8.17%; in test [1] (setting [3]), -3.88%; in test [1] (setting [4]) it was -24.8%; in test [1] (setting [5]), -13.9%. The result in the test on astro was inactive.

In the case of `O=C(NCN1CCOCC1)c1cnccn1`, the activity, negative = cell killing is -3.93% in test [1] (setting [2]), -22.6% in test [1] (setting [3]), -8.03% in test [1] (setting [4]) and -4.53% in test [1] (setting [5]). Also, the outcome with astro was inactive.

Regarding `O=C(O)c1ccc(OCCCOc2ccc(C(=O)O)cc2)cc1`, the activity, negative = cell killing in test [1] (setting [2]) was -4.79%; in test [1] (setting [3]), -29%; in test [1] (setting [4]) it was -33.4%; in test [1] (setting [5]) it was -12%. Moreover, in the test on astro, the compound was classed as inactive.

In the case of `O=C(O)CCC(=O)O`, the activity, negative = cell killing is -11.8% in test [1] (setting [2]), -1.31% in test [1] (setting [3]), -19% in test [1] (setting [4]) and 36.7% in test [1] (setting [5]). Moreover, the compound was called inactive with astro.
